Measurements reported in PubChem BioAssay (Tox21).
“And” between values parts separate entries of the source, which are not always exact repeats. Equal entries are not always repeated. Results filed as inconclusive are left out. The source made the active and inactive calls. Unless noted, the call rests on the fitted dose curve; in most records, active means well fitted curve in the direction sought with a large enough effect in the repeat runs; inconclusive means weak or mixed curves; inactive means no such curve, though single readings can be large; an effect the other way counts as inactive or inconclusive.

How the values were obtained:
[1] = qHTS assay to identify small molecule antagonists of the thyroid receptor (TR) signaling pathway (AID 743065); further: nearly all actives have a fitted effect of over 55% in size; further: potency means the concentration at half of the fitted maximal effect; on activity, negative = inhibition: series mostly up to about 70 µM
Summary of the method: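 Antagonism measured as loss of luciferase signal in GH3 cells stably carrying a TRE-luciferase reporter, co-treated with compound and T3 (1 nM final) for 23.5 h at 37 C. Viability was read in the same well by CellTiter-Fluor.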

[2] = system: thyroid hormone receptor (rat, GH3 cells); assay: qHTS assay to identify small molecule agonists of the thyroid receptor (TR) signaling pathway (AID 743066; calls by dose curve)
[3] = qHTS assay to identify small molecule antagonists of the estrogen receptor alpha (ER-alpha) signaling pathway - cell viability counter screen (AID 743074; calls by dose curve;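 further: HEK293 cells carrying ER-alpha-UAS-bla reporter stimulated with 17beta-estradiol; nearly all actives have a fitted effect of over 45% in size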)
[4] = molecular target: Estrogen receptor (Homo sapiens) (UniProt P03372); assay: qHTS assay to identify small molecule agonists of the estrogen receptor alpha (ER-alpha) signaling pathway (AID 743075; calls by dose curve;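 further: HEK293 GripTite cells with ER-alpha and UAS-driven beta-lactamase reporter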)
Chain of Estrogen receptor (Homo sapiens) (P03372 whole entry, looked up): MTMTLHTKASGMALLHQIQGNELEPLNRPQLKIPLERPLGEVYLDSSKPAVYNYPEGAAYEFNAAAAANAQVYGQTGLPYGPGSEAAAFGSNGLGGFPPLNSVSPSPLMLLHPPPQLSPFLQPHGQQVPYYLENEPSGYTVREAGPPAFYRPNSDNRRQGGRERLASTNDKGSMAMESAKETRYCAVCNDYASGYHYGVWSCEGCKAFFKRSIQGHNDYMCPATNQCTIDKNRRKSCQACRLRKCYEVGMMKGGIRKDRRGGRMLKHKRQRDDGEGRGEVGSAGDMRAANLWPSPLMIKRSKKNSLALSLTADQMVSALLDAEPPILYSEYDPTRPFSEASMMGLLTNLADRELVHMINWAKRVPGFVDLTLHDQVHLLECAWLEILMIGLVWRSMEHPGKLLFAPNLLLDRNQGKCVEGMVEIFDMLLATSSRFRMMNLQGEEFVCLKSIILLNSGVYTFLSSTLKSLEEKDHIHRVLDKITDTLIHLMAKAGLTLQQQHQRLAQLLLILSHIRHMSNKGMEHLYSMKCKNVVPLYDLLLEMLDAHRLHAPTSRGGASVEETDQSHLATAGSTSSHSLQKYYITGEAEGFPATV

[5] = molecular target: Estrogen receptor (Homo sapiens) (UniProt P03372); assay: qHTS assay to identify small molecule agonists of the estrogen receptor alpha (ER-alpha) signaling pathway using the BG1 cell line (AID 743079); further: nearly all actives have a fitted effect of over 20% in size; further: potency means the concentration at half of the fitted maximal effect
Aromatase (Homo sapiens) = Aromatase (Homo sapiens) (UniProt P11511); assay: qHTS assay to identify aromatase inhibitors (AID 743083); further: series mostly up to about 70 µM; nearly all actives have a fitted effect of over 55% in size
Chain of Aromatase (Homo sapiens) (P11511 whole entry, looked up): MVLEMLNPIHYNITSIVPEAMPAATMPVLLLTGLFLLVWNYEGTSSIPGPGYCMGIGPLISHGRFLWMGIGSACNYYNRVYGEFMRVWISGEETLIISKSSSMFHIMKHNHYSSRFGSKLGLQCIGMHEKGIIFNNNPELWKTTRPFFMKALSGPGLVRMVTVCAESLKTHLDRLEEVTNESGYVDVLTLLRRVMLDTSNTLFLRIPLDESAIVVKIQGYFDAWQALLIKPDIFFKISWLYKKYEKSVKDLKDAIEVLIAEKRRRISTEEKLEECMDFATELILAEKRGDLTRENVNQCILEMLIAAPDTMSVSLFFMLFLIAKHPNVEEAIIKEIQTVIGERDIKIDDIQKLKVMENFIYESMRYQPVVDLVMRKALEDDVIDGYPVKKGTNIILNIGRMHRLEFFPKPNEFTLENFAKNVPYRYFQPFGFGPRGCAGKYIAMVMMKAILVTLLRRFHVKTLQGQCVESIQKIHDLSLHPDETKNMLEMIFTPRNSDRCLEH

[6] = molecular target: Estrogen receptor (Homo sapiens) (UniProt P03372); assay: qHTS assay to identify small molecule antagonists of the estrogen receptor alpha (ER-alpha) signaling pathway (AID 743069; active means well fitted curve in the direction sought with a large enough effect in the signal ratio in the repeat runs, not every such curve was filed as active; the % refers to the signal ratio)
Summary of the method: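 Antagonist mode: compounds in DMSO were co-added with 17beta-estradiol to ER-alpha-bla HEK293 cells (2% charcoal-stripped serum) and left 18 h at 37C. Reporter inhibition was measured as FRET fluorescence after 2 h LiveBLAzer substrate at room temperature.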

[7] = qHTS assay to identify small molecule antagonists of the estrogen receptor alpha (ER-alpha) signaling pathway using the BG1 cell line - cell viability counter screen (AID 743081);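 further: compound given together with 17beta-estradiol as the ER stimulus; series mostly up to about 70 µM; nearly all actives have a fitted effect of over 45% in size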
[8] = qHTS assay to identify small molecule antagonists of the estrogen receptor alpha (ER-alpha) signaling pathway using the BG1 cell line (AID 743080; calls by dose curve; further: nearly all actives have a fitted effect of over 25% in size; further: potency means the concentration at half of the fitted maximal effect; on activity change, negative = inhibition: series mostly up to about 70 µM)
Summary of the method: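 Antagonist mode: compounds in DMSO were pinned onto BG1-Luc-4E2 cells alongside 17beta-estradiol agonist, incubated 21.5 h, and ERE-driven luciferase measured with ONE-Glo. Cytotoxicity was multiplexed using CellTiter-Fluor fluorescence.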
On the % scale 0 is the no-effect control and ±100 the full control effect.

O=c1[nH]nc(-c2ccc([N+](=O)[O-])o2)o1
inactive: Potency [1] | outcome [2] | outcome [3] | Potency [4] | Potency [5] | Potency (Aromatase (Homo sapiens))

CCCCOc1ccc(N)cc1
inactive: Potency [1] | outcome [2] | Potency [6] | outcome [3] | Potency [4] | Potency [7] | Potency (Aromatase (Homo sapiens))

COc1ccc(/C=C/c2cc(OC)cc(=O)o2)cc1
active: Potency [5] 0.884 µM
inactive: Potency [1] | outcome [2] | Potency [6] | outcome [3] | Potency [4] | Potency [7] | Potency (Aromatase (Homo sapiens))

CC/C=C\CCO
inactive: Potency [1] | outcome [2] | outcome [3] | Potency [7]

CCc1ccc2c(c1)C(=O)c1ccccc1C2=O
inactive: Potency [1] | outcome [2] | outcome [3] | Potency [4] | Potency [7] | Potency (Aromatase (Homo sapiens))
active: Potency [5] 27.3 µM

O=C(O)c1c2ccccc2cc2ccccc12
inactive: Potency [1] | outcome [2] | Potency [6] | Potency [4] | Potency [5] | Potency [7] | Potency (Aromatase (Homo sapiens))

COC(=O)/C=C/C(C)=C\C=C\C(C)=C\C=C\C=C(C)\C=C\C=C(C)\C=C\C(=O)O
inactive: Potency [1] | outcome [2] | Potency [6] | outcome [3] | Potency [4] | Potency [7] | Potency (Aromatase (Homo sapiens))

COC(=O)C(C)(C)C
inactive: Potency [1] | outcome [2] | outcome [3] | Potency [7] | Potency (Aromatase (Homo sapiens))

C1CCN(CN2CCCCC2)CC1
inactive: Potency [1] | outcome [2] | Potency [6] | outcome [3] | Potency [4] | Potency [5] | Potency [8] | Potency [7] | Potency (Aromatase (Homo sapiens))

CCCC1CCCC(=O)O1 (centres undefined)
inactive: Potency [1] | outcome [2] | Potency [6] | outcome [3] | Potency [4] | Potency [5] | Potency [7] | Potency (Aromatase (Homo sapiens))

CCCCCCCCCCCCCCCCCCCl
inactive: activity, negative = inhibition [1] 15% [at 8.44 µM] | activation [2] 7.57% [at 8.08 µM] | activity, negative = inhibition [6] -5.29% [at 6.71 µM] | activity, negative = cytotoxicity [3] -22.2% [at 6.72 µM] | activation [4] -1.63% [at 6.71 µM] | activation [5] -11% [at 8.47 µM] | activity change, negative = inhibition [8] 0.197% [at 8.47 µM] | activity change, negative = cytotoxicity [7] -0.138% [at 8.47 µM] | activity, negative = inhibition (Aromatase (Homo sapiens)) 13.8% [at 8.47 µM]

CC1=C(C)C(=O)C(C(CCCCCC(=O)O)c2ccccc2)=C(C)C1=O (centres undefined)
inactive: Potency [1] | outcome [2] | Potency [6] | outcome [3] | Potency [4] | Potency [5] | Potency [8] | Potency [7] | Potency (Aromatase (Homo sapiens))

Clc1ccccc1-c1nc(-c2ccncc2)no1
inactive: Potency [1] | outcome [2] | outcome [3] | Potency [7] | Potency (Aromatase (Homo sapiens))

CC[C@H](NC(C)C)[C@H](O)c1ccc(O)c2[nH]c(=O)ccc12
inactive: Potency [1] | outcome [2] | Potency [6] | outcome [3] | Potency [4] | Potency [5] | Potency [8] | Potency [7] | Potency (Aromatase (Homo sapiens))

Nc1nc(Cl)nc2c1ncn2[C@H]1C[C@H](O)[C@@H](CO)O1
active: Potency [1] 298 nM and 48.2 nM
inactive: outcome [2] | outcome [3] | Potency [7] | Potency (Aromatase (Homo sapiens))

CCC(CC)C(=O)O
inactive: Potency [1] | outcome [2] | outcome [3] | Potency [4] | Potency [5] | Potency [8] | Potency [7] | Potency (Aromatase (Homo sapiens))

CC1(C)C(=O)NC(=O)N1CO
inactive: Potency [1] | outcome [2] | Potency [6] | outcome [3] | Potency [4] | Potency [7] | Potency (Aromatase (Homo sapiens))

CCCCCCCCCCCCSC#N
inactive: outcome [2] | Potency [6] | outcome [3] | Potency [4] | Potency [5] | Potency [8] | Potency [7] | Potency (Aromatase (Homo sapiens))

CC(CN=Cc1ccccc1O)N=Cc1ccccc1O (centres undefined)
inactive: outcome [2] | outcome [3] | Potency [7] | Potency (Aromatase (Homo sapiens))

CCCc1ccc(OC)cc1
inactive: Potency [6] | outcome [3] | Potency [4] | Potency [7] | Potency (Aromatase (Homo sapiens))

C1=COCCC1
inactive: outcome [2] | Potency [6] | outcome [3] | Potency [4] | Potency [5] | Potency [8] | Potency [7] | Potency (Aromatase (Homo sapiens))

CC(C(=O)O)c1ccc(/C=C2\CCCCC2=O)cc1 (centres undefined)
inactive: Potency [1] | outcome [2] | outcome [3] | Potency [7] | Potency (Aromatase (Homo sapiens))

O=C(Nc1ccccc1)c1cc([N+](=O)[O-])ccc1Cl
inactive: outcome [2] | outcome [3] | Potency [4] | Potency [7] | Potency (Aromatase (Homo sapiens))

CC(=O)Oc1cccc2c1C(=O)c1c(OC(C)=O)cc(C(=O)O)cc1C2=O
inactive: outcome [2] | outcome [3] | Potency [7] | Potency (Aromatase (Homo sapiens))

C[C@]12CCC(=O)C=C1[C@@H]1C[C@@H]1[C@H]1[C@@H]3[C@@H]4C[C@@H]4[C@@]4(CCC(=O)O4)[C@@]3(C)CC[C@@H]12
active: Potency [1] 21.1 µM
inactive: outcome [2] | outcome [3] | Potency [7] | Potency (Aromatase (Homo sapiens))

COC=O
inactive: activation [2] 0.249% [at 8.08 µM] | activity, negative = inhibition [6] 29% [at 6.71 µM] | activity, negative = cytotoxicity [3] 7.46% [at 6.72 µM] | activation [4] 2.27% [at 6.71 µM] | activation [5] 11.2% [at 8.47 µM] | activity change, negative = inhibition [8] 1.93% [at 8.47 µM] | activity change, negative = cytotoxicity [7] 4.5% [at 8.47 µM] | activity, negative = inhibition (Aromatase (Homo sapiens)) 2.56% [at 8.47 µM]

CC(C)(C)NCC(O)COc1ccc(NC(=O)NC2CCCCC2)cc1 (centres undefined)
inactive: outcome [2] | Potency [6] | outcome [3] | Potency [4] | Potency [7] | Potency (Aromatase (Homo sapiens))

CC1=C(C)C(=O)C(CCCCC#CCCCC#CCO)=C(C)C1=O
active: Potency [8] 15 µM
inactive: Potency [4] | Potency [7]

O=C(O)c1cccc(C(=O)O)c1C(=O)O
inactive: outcome [2] | Potency [6] | Potency [4] | Potency [5] | Potency [8] | Potency [7] | Potency (Aromatase (Homo sapiens))

CC(Cc1ccccc1)(NC(=O)CN)c1ccccc1 (centres undefined)
inactive: outcome [2] | Potency [6] | outcome [3] | Potency [4] | Potency [5] | Potency [8] | Potency [7] | Potency (Aromatase (Homo sapiens))

CCn1nc(Cc2ccccc2)cc1C1CCN(C[C@H]2C[C@H](N(C)[C@@H](C(=O)O)C(C)C)C[C@@H]2c2cccc(F)c2)CC1
inactive: outcome [2] | outcome [3] | Potency [4] | Potency [5] | Potency [8] | Potency (Aromatase (Homo sapiens))

CCCN(C1CCN(C(=O)C2CCNCC2)CC1)[C@@H]1CCc2ccc(OC)cc2C1
active: Potency [1] 54.5 µM
inactive: outcome [2] | Potency (Aromatase (Homo sapiens))

CCCCCCC/C=C/C=O
inactive: outcome [2] | outcome [3] | Potency [4] | Potency [5] | Potency [7] | Potency (Aromatase (Homo sapiens))

N#Cc1ccc(CC(=O)c2cccc(C(F)(F)F)c2)cc1
inactive: Potency [1] | outcome [2] | outcome [3] | Potency [7] | Potency (Aromatase (Homo sapiens))

Cc1c(Cl)cccc1Nc1ccccc1C(=O)O
inactive: outcome [3] | Potency [4] | Potency [5] | Potency [8] | Potency [7] | Potency (Aromatase (Homo sapiens))
active: Potency [1] 13.3 µM

CCCCCCCCS
inactive: Potency [1] | outcome [2] | Potency [4] | Potency [5] | Potency [7] | Potency (Aromatase (Homo sapiens))

CCCc1nc(C)c2c(=O)[nH]c(-c3cc(S(=O)(=O)N4CCN(CC)CC4)ccc3OCC)nn12
inactive: outcome [3] | Potency [7] | Potency (Aromatase (Homo sapiens))

COC(=O)Cc1cccc2ccccc12
inactive: Potency [6] | outcome [3] | Potency [4] | Potency [5] | Potency [8] | Potency [7] | Potency (Aromatase (Homo sapiens))

O=C(OC1C[C@H]2CC[C@@H](C1)[N+]21CCCC1)C(O)(c1ccccc1)c1ccccc1 (some centres undefined)
inactive: outcome [2] | Potency [7] | Potency (Aromatase (Homo sapiens))

C=CC(O)CCCCC (centres undefined)
inactive: Potency [1] | outcome [2] | outcome [3] | Potency [7] | Potency (Aromatase (Homo sapiens))

CC(C(=O)O)c1ccc2c(c1)Cc1cccnc1O2 (centres undefined)
inactive: Potency [1] | outcome [2] | outcome [3] | Potency [7] | Potency (Aromatase (Homo sapiens))

CCCCCCCCCCCCN1CCOCC1
inactive: outcome [2] | Potency [6] | outcome [3] | Potency [4] | Potency [5] | Potency [7] | Potency (Aromatase (Homo sapiens))

COc1cccc([C@H](O)C2CCN(CCc3ccc(F)cc3)CC2)c1OC
inactive: outcome [2] | Potency [6] | outcome [3] | Potency [4] | Potency [5] | Potency [8] | Potency [7] | Potency (Aromatase (Homo sapiens))

COc1cc(C)c(Cc2cnc(N)nc2N)cc1OC
inactive: Potency [6] | outcome [3] | Potency [4] | Potency [5] | Potency [8] | Potency [7] | Potency (Aromatase (Homo sapiens))

O=C(NC1CCN(CCc2c[nH]c3ccccc23)CC1)c1ccccc1
inactive: outcome [2] | outcome [3] | Potency (Aromatase (Homo sapiens))

C[Si](C)(C)O[Si](C)(C)O[Si](C)(C)C
inactive: outcome [2] | outcome [3] | Potency [7] | Potency (Aromatase (Homo sapiens))

COc1cc(CNC(=O)CCCC/C=C/C(C)C)ccc1O
inactive: outcome [2] | Potency [6] | outcome [3] | Potency [4] | Potency [5] | Potency [7]

O=c1c2ccccc2oc2ccccc12
inactive: outcome [2] | Potency [4] | Potency [7] | Potency (Aromatase (Homo sapiens))
active: Potency [5] 48.6 µM

CO[C@@H]1COCC[C@@H]1N[C@@H]1CC[C@@](C(=O)N2CCc3ncc(C(F)(F)F)cc3C2)(C(C)C)C1
inactive: outcome [3] | Potency [7] | Potency (Aromatase (Homo sapiens))

CC(=O)OCC(=O)[C@@]1(O)CC[C@H]2[C@@H]3CCC4=CC(=O)C=C[C@]4(C)[C@@]3(F)[C@@H](O)C[C@@]21C
inactive: outcome [2] | outcome [3] | Potency [7] | Potency (Aromatase (Homo sapiens))

CC(=O)CC/C=C(\C)CC/C=C(\C)CC/C=C(\C)CCC=C(C)C
inactive: outcome [2] | outcome [3] | Potency [7] | Potency (Aromatase (Homo sapiens))

CC(O)C(C)O (centres undefined)
inactive: Potency [1] | outcome [3] | Potency [7] | Potency (Aromatase (Homo sapiens))

NC(=O)c1cc[n+](CC2=C(C(=O)[O-])N3C(=O)[C@@H](NC(=O)Cc4cccs4)[C@H]3SC2)cc1
inactive: Potency [6] | outcome [3] | Potency [4] | Potency [5] | Potency [8] | Potency [7] | Potency (Aromatase (Homo sapiens))

Clc1cccc(C(c2ccc3nc[nH]c3c2)n2ccnc2)c1 (centres undefined)
inactive: outcome [2] | Potency [6] | Potency [4] | Potency [7]
active: Potency [8] 11.9 µM
